Measurements published in PubChem BioAssay (Tox21).
Inconclusive results are not listed. A call without a number means that no potency is given here. Activity calls are given as the source filed them. Calls follow the shape of the full dose curve.

The compounds below were run against Progesterone receptor (Homo sapiens) (UniProt P06401) (assay: qHTS assay to identify small molecule agonists of the progesterone receptor (PR) signaling pathway (AID 1346784; also: nearly all actives have a fitted effect of over 30% in size)). Conditions: PR-UAS-bla HEK293T, beta-lactamase FRET ratio, 16 h; series mostly up to 92.4 µM.
Chain of Progesterone receptor (Homo sapiens) (P06401 whole entry, looked up): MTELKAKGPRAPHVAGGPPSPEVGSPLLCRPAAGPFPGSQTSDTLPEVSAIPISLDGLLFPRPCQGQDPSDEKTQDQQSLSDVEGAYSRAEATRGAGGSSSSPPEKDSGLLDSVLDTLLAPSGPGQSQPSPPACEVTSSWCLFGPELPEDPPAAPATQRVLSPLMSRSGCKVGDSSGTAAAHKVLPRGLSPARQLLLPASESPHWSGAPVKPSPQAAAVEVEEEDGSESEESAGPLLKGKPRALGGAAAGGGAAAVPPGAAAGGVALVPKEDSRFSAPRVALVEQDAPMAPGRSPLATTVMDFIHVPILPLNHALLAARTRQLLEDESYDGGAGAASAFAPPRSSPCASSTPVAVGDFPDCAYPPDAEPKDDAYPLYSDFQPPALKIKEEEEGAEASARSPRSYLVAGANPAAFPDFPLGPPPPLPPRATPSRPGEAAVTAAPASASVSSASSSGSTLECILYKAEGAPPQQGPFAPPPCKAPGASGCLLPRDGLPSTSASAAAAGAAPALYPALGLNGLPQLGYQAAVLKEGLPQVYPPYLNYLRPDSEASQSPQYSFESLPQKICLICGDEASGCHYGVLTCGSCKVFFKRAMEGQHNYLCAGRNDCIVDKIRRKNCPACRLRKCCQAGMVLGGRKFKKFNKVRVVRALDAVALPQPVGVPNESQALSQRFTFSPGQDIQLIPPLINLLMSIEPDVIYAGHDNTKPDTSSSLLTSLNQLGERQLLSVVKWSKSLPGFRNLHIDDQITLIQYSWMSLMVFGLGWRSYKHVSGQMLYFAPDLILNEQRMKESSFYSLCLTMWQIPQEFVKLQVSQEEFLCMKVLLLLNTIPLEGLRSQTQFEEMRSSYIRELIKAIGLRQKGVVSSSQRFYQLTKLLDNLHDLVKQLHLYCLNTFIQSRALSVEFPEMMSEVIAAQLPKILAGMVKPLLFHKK
From the text: U.S. Tox21 Program National Center for Advancing Translational Sciences [NCATS] NIH Chemical Genomics Center [NCGC] U.S. Environmental Protection Agency [EPA] National Institutes of Environmental Health Sciences [NIEHS] National Toxicology Program [NTP] U.S. Food and Drug Administration [FDA] […] Endocrine disrupting chemicals (EDCs) and their interactions with steroid hormone receptors like PR causes disruption of normal endocrine function. To identify the compounds that activate PR signaling, a PR-UAS-bla GripTite cell line i.e. PR-UAS-bla HEK 293T (Invitrogen, Carlsbad, CA, USA) containing a beta-lactamase reporter gene under the control of an Upstream Activator Sequence (UAS) was used to screen Tox21 10K compound library.
Tox21 Assay Protocol Summary: PR-UAS-bla HEK 293T cells were dispensed at 3,000 cells/5 uL of assay medium containing 2% charcoal stripped FBS per well into black wall/clear-bottom 1536-well plates using a Multidrop Combi (ThermoFisher Scientific, Waltham, MA) dispenser. After the assay plates were incubated at a 37C and 5% CO2 for 6hr, 23 nL of compounds dissolved in DMSO, positive controls or DMSO only was transferred to the assay plate by a Pintool station (Kalypsys, San Diego, CA). The plates were incubated at 37C and 5% CO2 for 16hr. Then 1 uL of LiveBLAzer B/G FRET substrate was added using a BioRAPTR FRD (Flying Reagent Dispenser, Aurora Discovery, San Diego, CA). After the plates were incubated at room temperature for 2 hours, fluorescence intensity was measured by an Envision plate reader (PerkinElmer, Shelton, CT).
Potency is read from the fitted curve at half-maximal effect.

Structure (SMILES) | Potency
NNC(N)=O | inactive
O=C(NC(O)C(Cl)(Cl)Cl)NC(O)C(Cl)(Cl)Cl (stereo not given) | inactive
CCCCS(=O)(=O)Cl | inactive
COP(=O)(OC)O/C(C)=C/C(=O)N(C)C | inactive
CCC(C)(C#N)N=NC(C)(C#N)CC (stereo not given) | inactive
C[C@]12C=CC(=O)C=C1CC[C@@H]1[C@@H]2CC[C@@]2(C)[C@H]1CC[C@]2(C)O | 3.35 µM (active)
O=c1[nH]oc2c1CCNC2 | inactive
CC(Cc1ccccc1)NCCn1cnc2c1c(=O)n(C)c(=O)n2C (stereo not given) | inactive
CCc1ccc(C2CCNCC2)cc1 | inactive
ClC1=C(Cl)C2(Cl)C(CBr)CC1(Cl)C2(Cl)Cl (stereo not given) | inactive
O=CCCl | inactive
CN=CNc1ccc(C)cc1C | inactive
CCC1(c2ccccc2)C(=O)N(COC)C(=O)N(COC)C1=O | inactive
O=[N+]([O-])c1cccc(CCl)c1 | inactive
CN(CCO)CCO | inactive
CCOC1Oc2ccc(OS(C)(=O)=O)cc2C1(C)C (stereo not given) | inactive
C=C(C)[C@H]1CN[C@H](C(=O)O)[C@H]1CC(=O)O | inactive
C=C(Cl)CCl | inactive
NCCOS(=O)(=O)O | inactive
NC(=O)CS(=O)C(c1ccccc1)c1ccccc1 (stereo not given) | inactive

Structure (SMILES) | Potency
O=C/C=C/c1ccco1 | inactive
COC(=O)c1ccc(CBr)cc1 | inactive
CCCOC(=O)Cc1ccc(OCC(=O)N(CC)CC)c(OC)c1 | inactive
ClCOCCl | inactive
C[C@H](CN1CCOCC1)C(C(=O)N1CCCC1)(c1ccccc1)c1ccccc1 | inactive
c1ccc2c(c1)CCNC2 | inactive
C=CC(=O)OCCN(C)C | inactive
BrCC1CO1 (stereo not given) | inactive
O=P(O)(O)c1ccccc1 | inactive
CCCC(C)C1(CC)C(=O)N=C(S)NC1=O (stereo not given) | inactive
CC(C)[C@]12CC(=O)[C@H](C)[C@H]1C2 | inactive
Oc1ccc2c3c1O[C@H]1[C@@H](O)C=C[C@H]4[C@@H](C2)NCC[C@@]341 | inactive
N[C@@H](Cc1ccc(Oc2cc(I)c(O)c(I)c2)c(I)c1)C(=O)O | inactive
[O-][Br+2]([O-])O | inactive
BrCc1ccc(Br)cc1 | inactive
CCOC(=O)c1ncn2c1CN(C)C(=O)c1c(I)cccc1-2 | inactive
C#CCOC(=O)/C=C(C)/C=C/CC(C)CCCC(C)C (stereo not given) | inactive
COc1cccc([C@@]2(O)CCCC[C@@H]2CN(C)C)c1 | inactive
CC#Cc1cc(C)nc(Nc2ccccc2)n1 | inactive
CCCCCCC1CCOC1=O (stereo not given) | inactive
